High-throughput results deposited in PubChem by National Center for Advancing Translational Sciences (NCATS).
This is a sample that favours compounds with a hit; in the whole collection about 7.9% have one here.
LASV entry inh: qHTS for Inhibitors of binding or entry into cells for Lassa Virus. Lassa virus pseudotype entry inhibition, cell reporter. Potency, µM (titrated, usually from 37.9 µM), for inactives: at the highest dose activity change, negative = inhibition, usual class: inhibitors. 300,000 compounds, 1.2% hits; calls by dose curve; tested in HEK293 cells; note: potency is the fitted concentration of half-maximal effect; % is set by controls: 0 for no effect and ±100 for the full control effect; nearly all actives have a fitted effect of over 50% in size
HCV inh: qHTS Assay for Inhibitors of Hepatitis C Virus (HCV) | Huh7.5.1 HCVcc-Cre infection, luciferase reporter, 44 h | Potency, µM (highest dose often 41.8 µM), for inactives: top-dose activity change, negative = inhibition, usual class: inhibitors | 340,000 compounds, 3.4% hits; note: potency is the fitted concentration of half-maximal effect; % is set by controls: 0 for no effect and ±100 for the full control effect
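Compounds are dispensed onto cells plated 4 h earlier at 1,000 per well, with HCVcc-Cre virus (about 0.5 moi) added next. Following 44 h of culture, luminescent signal is measured for 15 sec after 15 min with substrate at room temperature.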
HCMV inh: qHTS Assay for inhibitors of the human cytomegalovirus (HCMV) | 410,000 compounds, 4.5% hits | activity change, negative = inhibition, % at 57.5 µM | AID 1259415, 2018 | HFF cells, HCMV-luciferase reporter, 72 h; hits give low values; in the data active = activity change below about -60%; inconclusive = no clear call, values can overlap the other calls; inactive = above about -39%; note: % is set by controls: 0 for no effect and ±100 for the full control effect
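HFF cells seeded 16 h at 37C, treated with compounds, infected with luciferase-reporter HCMV at MOI 1 PFU/cell; luciferase read at 72 h post infection, normalized to buffer-only and Salinomycin controls.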
MARV entry inh: qHTS for inhibitors of binding or entry into cells for Marburg Virus; 300,000 compounds, 1.8% hits; Potency, µM (highest dose often 37.8 µM), without a hit: at the highest dose activity change, negative = inhibition, most hits filed as inhibitors; Marburg virus pseudotyped entry inhibition, cell reporter; calls by dose curve; tested in HEK293 cells; note: potency is the fitted concentration of half-maximal effect; % is set by controls: 0 for no effect and ±100 for the full control effect
FMDV inh: High Throughput Screening for Foot and Mouth Disease Virus Antivirals | FMDV antiviral cell-based qHTS | Potency, µM (highest dose often 57.9 µM), for inactives: at the highest dose activity change, negative = inhibition, usual class: inhibitors | 410,000 compounds, 1.2% hits; calls by dose curve; tested in HEK293T cells; note: read-out not given here; potency is the fitted concentration of half-maximal effect; % is set by controls: 0 for no effect and ±100 for the full control effect; nearly all actives have a fitted effect of over 45% in size
HCV inh confirm: qHTS Assay for Inhibitors of Hepatitis C Virus (HCV): Confirmation Assay for Cherry-picked Compounds; shares compounds with HCV inh; HCVcc-Cre infectious virus cell assay, luciferase, inhibition; Potency, µM (top dose mostly 41.8 µM), for the others: top-dose activity, negative = inhibition, most hits filed as inhibitors; 640 compounds, 78% hits; AID 720575, 2013; note: potency is the fitted concentration of half-maximal effect; nearly all actives have a fitted effect of over 80% in size
HCV host tox: qHTS Assay for Inhibitors of Hepatitis C Virus (HCV): Cytotoxicity Counterscreen for Cherry-picked Compounds; shares compounds with HCV inh; AID 720576, 2013; 640 compounds, 22% hits; HCV host cell line cytotoxicity counterscreen; Potency, µM (top dose mostly 41.8 µM), inactives show top-dose activity change, negative = cytotoxicity, usual class: inhibitors;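 note: potency is the fitted concentration of half-maximal effect; 44 h compound exposure; % is set by controls: 0 for no effect and ±100 for the full control effect; nearly all actives have a fitted effect of over 55% in size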
Active calls of the source: *; ? = inconclusive; . = no result shown; [ ] = dose if it differs, or a comment. Unless noted, calls come from the whole dose curve; as a rule, active = well fitted curve in the direction sought with a large enough effect; inconclusive = small, poorly fitted or top-dose-only effect, or another doubt; inactive = no such curve, though single readings can be large; an effect the other way counts as inactive or inconclusive.

SMILES	LASV entry inh	HCV inh	HCMV inh	MARV entry inh	FMDV inh	HCV inh confirm	HCV host tox
COc1ccccc1NC(=O)c1ccc(NC(=O)COC(=O)c2ccc(O)cc2)cc1	.	?	-3	.	-13%	?	?
CCCOc1ccc(/C=C/C(=O)Nc2sc(C)c(C)c2C(=O)OCC)cc1OC	9%[46.1 µM]	.	-5	.	-1%	.	.
O=C(NCC1(N2CCCCC2)CCCC1)c1cnn(-c2nccc(-c3cccs3)n2)c1C1CC1	.	.	.	.	-8%	.	.
COC(=O)C1=C(c2ccc(-c3ccccc3)c(F)c2)C[C@@H]2CC[C@H]1N2C(=O)N1CCOCC1	.	3.5µM*	-30	.	?	7.9µM*	7µM*
CCN(C[C@H]1N[C@@](Cc2ccccc2)(C(=O)OC)[C@H]2C(=O)N(Cc3ccccc3)C(=O)[C@@H]12)S(=O)(=O)c1ccc(C(F)(F)F)cc1	.	7.1µM*	-6	.	0%	?	51%
COc1ccc(NC(=O)Nc2nnc(N(C)C3CCCCC3)s2)c(OC)c1	-7%[46.1 µM]	.	-7	18%[46.1 µM]	-23%	.	.
Cn1c(SCC(=O)Nc2ccccc2F)nc2c(c1=O)SCC2	1%	6.3µM*	-38	-24%	-24%	22µM*	-22%
Oc1ccccc1CNc1cnc2ccccc2c1	-26%	?	-16	?	-5%	.	.
O=c1c2ccccc2nc2n1CCN2Cc1ccc(Cl)cc1	-18%	?	-88*	?	.	6.3µM*	?
Cc1ccc(Cn2c(SCC(=O)NCc3ccco3)nc3ccsc3c2=O)cc1	-2%	4.5µM*	5	?	-9%	11µM*	16%
Cc1nnsc1C(=O)NC1CCCc2c1cnn2-c1ccc(C(C)(C)C)cc1 (stereo not given)	.	1.6µM*	-76*	.	?	3.1µM*	5.6µM*
COc1ccc(-c2cn3cccnc3n2)cc1NC(=O)c1cc(C)cc(C)c1	-28%[46.1 µM]	.	-3	.	-19%	.	.
COc1ccc(C(=O)CSc2nc(-c3ccccn3)nc(C)c2Cl)cc1	?	4.5µM*	?	?	?	22µM*	4.4µM*
Cc1ccc(S(=O)(=O)N(C)C)cc1-n1c(SCC(=O)Nc2ccc(F)cc2Cl)nc2ccccc2c1=O	?	1.3µM*	-34	?	-28%	14µM*	38%
C=CCOC(=O)C(C(C)=O)[C@@H](NC(=O)OC)c1cccs1 (stereo not given in full)	.	.	.	-6%[14.2 µM]	.	.	.
Nc1ccc(C(=O)Nc2ccccc2C(=O)O)cc1	8%	24%	21	21%	43%	.	.
Cc1sc2nc(SCC(=O)c3cccs3)n(Cc3ccco3)c(=O)c2c1C	?	2%	-6	-13%	-11%	?	2.8µM*
Cc1ccccc1NC(=O)CSc1nc2ccccc2c(=O)n1C	0%	3.2µM*	-40	-29%	?	8.9µM*	14µM*
COc1ccc(O[C@H]2C=C[C@@H](c3ccccc3)O[C@H]2CON=C2[C@H]3CCn4c(=O)n(-c5ccccc5)c(=O)n4[C@@H]3[C@H](O)[C@@H]3O[C@H]23)cc1	.	.	.	5%[14.2 µM]	.	.	.
CCC(=O)Nc1cc2c(cc1C(=O)CC)OCCO2	13%	5.6µM*	28	1%	-24%	13µM*	20%
COC(=O)C1=C(c2ccc3ccccc3c2)C[C@@H]2CC[C@H]1N2C(=O)N1CCCCC1	.	7.9µM*	-39	.	?	11µM*	11µM*
COc1cccc(NC(=S)NCCC(c2ccccc2)c2ccccc2)c1	?	?	-17	?	4%	.	.
CCC(C)c1ccccc1NC(=O)COc1ccc(-c2nnco2)cc1 (stereo not given)	4%	1%	-17	?	-4%	.	.
COc1ccc(C2CC(c3cccs3)=Nc3ccccc3S2)cc1 (stereo not given)	.	?	-37	.	20%	?	16%
CN(C)CC(=O)Nc1nc(-c2ccccc2)cs1	-18%	-7%	113	15%	28%	.	.
SMILES	LASV entry inh	HCV inh	HCMV inh	MARV entry inh	FMDV inh	HCV inh confirm	HCV host tox
Cc1noc(C)c1COC(=O)c1ccc(F)c(S(=O)(=O)N2CCCCC2)c1	4%	?	-2	-27%	0%	28µM*	-36%
CCOC(=O)/C(=N/Nc1ccc(C)cc1)S(=O)(=O)c1ccc(Cl)cc1	7%	-8%	52	?	53%	.	.
CCCCCCCCn1ccc(=N)cc1	?	0.89µM*	?	?	?	1.8µM*	2.2µM*
COc1ccc(Nc2c3c(nc4ccccc24)CCC3)cc1Cl	-27%[46.1 µM]	.	-19	?	?	.	.
O=C(NCCN1CCC(Cc2ccccc2)CC1)C1CCN(S(=O)(=O)N2CCC3(CC2)OCCO3)CC1	-21%	6.3µM*	-24	?	?	?	-18%
COc1ccc(Cl)cc1C(=O)NCCS(=O)(=O)N1CCN(c2ccccc2F)CC1	.	-5%	2	.	-9%	.	.
COc1ccc(N2CCn3c2nc2c3c(=O)n(CCc3ccccc3)c(=O)n2C)c(OC)c1	.	.	.	2%	.	.	.
Cc1cc2[nH]c3c(c[n+](C)c4ccccc34)c2cc1C	.	5µM*	-98*	.	-5%	16µM*	?
C[C@@H](C(=O)NCc1ccc(S(C)(=O)=O)cc1)[C@H]1C[C@]1(C)[C@H](NC(=O)OCc1ccccc1)c1ccccc1	?	1%[8.37 µM]	18	-40%	-21%	.	.
CCOc1ccccc1C(=O)Nc1ccc2nc(N(CC)CC)cc(C)c2c1	11%[46.1 µM]	.	-24	?	-28%	.	.
CC(=O)Nc1ccc(NC(=O)c2csc([C@@H]3C[C@H](O)[C@@H](CO)O3)n2)cc1	.	.	-26	.	-14%	.	.
COC(=O)c1ccc(CN2CCc3ccc(NC(=O)c4ccncc4)cc3C2)cc1	-17%	8.9µM*	?	?	?	14µM*	?
Cc1cc(C)c2nc(NNC(=O)c3ccc(S(=O)(=O)N4CCc5ccccc5C4)cc3)sc2c1	16µM*	4.5µM*	-97*	?	-16%	3.5µM*	?
COc1cccc(-c2cc(C(=O)Nc3c(C)nn(Cc4ccccc4Cl)c3C)no2)c1	?	.	6	?	?	.	.
O=C(NCCc1ccccc1F)C1CC(=O)N(c2ccc3c(c2)OCCO3)C1 (stereo not given)	.	.	-25	.	-14%	.	.
Cc1ccc(C)c(CNc2ccc(S(=O)(=O)N3CCCCC3)cc2)c1	.	4.5µM*	?	.	?	25µM*	31µM*
Cn1c(-c2ccsc2)c(-c2cccs2)c2cc(-c3ccc4cc[nH]c4c3)ccc21	.	1.1µM*	?	.	-9%	11µM*	-35%
Nc1ccc(CN2CCOCC2)cc1	5%[46.1 µM]	21%	-19	21%[46.1 µM]	5%	.	.
